mHTT-CaM PPI inh – mutant huntingtin-calmodulin interaction inhibitors – biochemical, AlphaScreen, primary screen; hit rate 3.6% among 190,000; P42858; inhibition, % at 15 µM; AlphaScreen His-mHTT/GST-CaM binding, luminescence;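 also: 0% = both proteins with DMSO and 100% = one protein alone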
Pf apPOL block – Pf-apPOL inhibitors, biochemical, fluorescence; Plasmodium falciparum apicoplast DNA polymerase (apPOL); Recombinant Pf-apPOL, molecular beacon fluorescence, 1.5 h; inhibition, % at 10 µM; hit rate 0.25% among 210,000; AID 1794808, 2022
Numbers without * were called inactive; i = inactive; / = not tested or not shown; + = active, no number; ! = not confirmed by another sample. The list is not random: actives were taken first. Their share in the collection is about 3.5%. Rule as the data show it: active = inhibition above about 50%; inactive = the rest.

SMILES	mHTT-CaM PPI inh	Pf apPOL block
CCc1[nH]nc(-c2ccc(F)c(F)c2)c1NC(=O)COC	97*	-3
CC(C)c1cc(C2CCCN2Cc2cccc(F)c2)on1 (stereo unspecified)	-8	-3
NC(=O)C1CCN(c2ncnc(N)c2[N+](=O)[O-])CC1	-20	6
CC1CN(C(=O)Cc2ccccc2F)CC1c1nc(-c2cccnc2)no1 (stereo unspecified)	9	0
Cc1c(CN2CCC(c3nncn3-c3ccccc3)CC2)cnn1C	6	3
CC1(C)N=c2ccc([N+](=O)[O-])cc2=N1	/	64*
COc1ccc(CN(CCC(c2ccc3c(c2)OCO3)c2ccccc2OC)C(C)=O)cc1OC (stereo unspecified)	68*	-6
CCOC(=O)CN1CCN(c2ccc([N+](=O)[O-])cn2)CC1	/	-2
CC(C)CC1C(=O)N(Cc2cn(Cc3ccco3)nn2)CCS(=O)(=O)N1Cc1ccc(-c2ccc(Cl)cc2)cc1 (stereo unspecified)	40	-9
COc1cccc(CNCc2ccccc2[N+](=O)[O-])c1OC	5	-3
CCc1ccccc1Nc1nc(-c2ccccn2)cs1	99*	-2
COc1ccc(C(C)NC(=O)CN(c2ccc([N+](=O)[O-])cc2)S(=O)(=O)c2ccccc2)cc1 (stereo unspecified)	13	1
Cc1c(Cl)cccc1NC(=O)N1CC2CCCN2c2ccccc21 (stereo unspecified)	77*	-3
COc1cc(OC)c(OC)cc1CN1CCc2nc(Nc3ccc(F)cc3)ncc2C1	70*	-4
CC1CCN(C(=O)C2CCc3sc(C(=O)N4CCCC4)cc3C2)CC1 (stereo unspecified)	4	-2
Cc1cccc(-c2nc(C3CCN(C(=O)Cc4cccc(F)c4)CC3)no2)c1	20	0
O=C(NCCC(O)c1ccc2c(c1)OCO2)c1ccc2c(c1)OCO2 (stereo unspecified)	0	-2
O=C(Nc1c2c(nn1-c1ccc(F)cc1)CSC2)c1cc(Cl)ccc1[N+](=O)[O-]	21	-11
COc1cccc(N2C(=O)NC3CC2(C)Oc2ccc(Cl)cc23)c1 (stereo unspecified)	31	15
Cc1ccccc1OCC(=O)Nc1ccc2oc(-c3cccnc3)nc2c1	4	5
Cn1c2ccc(Br)cc2c2nnc(SCC(=O)N=C3NC(=O)CS3)nc21	23	5
COc1ccc(-c2csc(NC(=O)c3ccc(Br)s3)n2)cc1OC	69*!	64*!
Cc1c(Cl)cccc1NC(=O)C(=O)NCC(O)c1ccc(C(F)(F)F)cc1 (stereo unspecified)	-15	-5
CCC(=NOC(=O)c1cccc(C(F)(F)F)c1)c1ccc(-c2ccccc2F)cc1	/	-2
CC(C(=O)NCC1CCCO1)N1CCN(c2ccc(Cl)cc2)CC1 (stereo unspecified)	1	-6
SMILES	mHTT-CaM PPI inh	Pf apPOL block
Cc1cc2c(N3CCCC(C(=O)N4CCN(C5CCCCC5)CC4)C3)nccc2s1 (stereo unspecified)	40	-5
CC(=O)CSc1sc2c(O)cc(=O)[nH]c2c1C#N	4	/
Cn1c(C#N)nc2c1c(=O)n(Cc1ccccc1F)c(=O)n2C	-1	-17
Cc1cc(C(=O)N2CC(c3nc(-c4ccccn4)no3)C2)no1	-14	-6
COc1ccc(-c2ccc(CN3C(C(C)C)C(=O)N(Cc4cn(Cc5ccco5)nn4)CCS3(=O)=O)cc2)cn1 (stereo unspecified)	38	-27
Cc1cccc(C2=NN(c3ccccc3)[C@H](CO)[C@H]2c2ccccc2)c1	87*	-3
COc1ccccc1Nc1nc(-c2sc(N)nc2C)cs1	74*	-1
Cc1ccc(NC(=O)/C(C#N)=C/c2cc(C)n(-c3cccnc3)c2C)cc1C	52*	-8
COc1ccc(NS(=O)(=O)C2CCS(=O)(=O)C2)cc1 (stereo unspecified)	5	100*
O=C1c2cccnc2C(=O)N1c1ccc(Cc2ccc(N3C(=O)c4cccnc4C3=O)cc2)cc1	80*	8
COc1cccc(C2CC(c3ccc(C)c(C)c3)Nc3ncnn32)c1OC (stereo unspecified)	53*	-2
CCC(=O)NC(c1ccc(OC)cc1)c1ccc2cccnc2c1O (stereo unspecified)	100*	4
COc1ccc(C(=O)Nc2ccc(C)cc2C)cc1[N+](=O)[O-]	0	-2
O=C(CCN1CCN(Cc2ccccc2)CC1)N1CCCc2c1c(=O)oc1ccc(O)cc21	1	8
Cc1ccc(C(=O)N2CCc3ccccc3C2C(=O)NCc2ccncc2)cc1 (stereo unspecified)	2	-1
O=[N+]([O-])c1cc(CN2CCOCC2)c(O)c2ncccc12	100*	-46
NC(=O)c1ccc(Nc2nnc(-c3ccc(O)cc3)c3ccccc23)cc1	21	-34
Cc1ccc(-c2cn3cc(C(=O)NC(C)c4cccnc4)ccc3n2)cc1 (stereo unspecified)	51*	0
CC1Cc2ccccc2N1C(=O)c1ccc(N2CCCCC2)c([N+](=O)[O-])c1 (stereo unspecified)	63*	1
Cc1ccc2nc(C)cc(C(=O)NC3CCCC3)c2c1	1	-4
CCCCS(=O)(=O)N1CC(C)C(c2nc(-c3ccccc3)no2)C1 (stereo unspecified)	-5	4
CC(=O)c1cccc(NC(=O)c2ccc(S(C)(=O)=O)cc2)c1	-7	4
CCCNC(=O)c1cc2c(=O)n(C)ccc2n1C	3	-1
COc1ccc2nc(-c3ccc(OC)c(NC(=O)CC4CCCC4)c3)cn2n1	-10	-12
COc1ccc(-c2nnc(NC(=O)c3ccc(S(=O)(=O)N4CCCCC4)cc3)o2)cc1	-1	74*
SMILES	mHTT-CaM PPI inh	Pf apPOL block
CCCC(=O)N1CCCC1c1nc2cc(-c3ccc(N(C)C)cc3)ccc2o1 (stereo unspecified)	86*	-8
Cc1ccc(-c2csc(/C(C#N)=C/c3cccc(O)c3)n2)cc1	97*	-4
Cn1c(C2CCN(C(=O)c3ccccc3C(F)(F)F)C2)nc2ccncc21 (stereo unspecified)	18	0
Clc1cc(Cl)cc(Nc2nc(-c3ccccc3)cs2)c1	96*	-5
COc1ccc(-c2nc3ccc(C)cn3c2NC(C)=O)cc1OC	8	8
COc1cccc(CNc2ccc3c(c2)CCC3)c1	67*	2
CC(C)c1ccc(C(=O)Nc2nnc3ccccn23)cc1	65*	-3
COc1cc(C=Nc2cccc3c(=O)[nH][nH]c(=O)c23)c([N+](=O)[O-])cc1OC	13	-1
COc1ccc(C2CC(c3ccc(Br)cc3)Nc3ncnn32)c(OC)c1OC (stereo unspecified)	57*	0
NNc1nc(-c2ccccc2)c2cc(Br)ccc2n1	76*	-10
COc1cc(Cl)c(S(=O)(=O)n2nnc3ccccc32)cc1Cl	-4	-12
Cn1c(N2CCC(C(=O)N3CCN(c4ccccc4F)CC3)CC2)cc(=O)n(C)c1=O	27	1
O=C(c1n[nH]c2ccccc12)N1CCc2nc3cc(-c4ccccc4)[nH]n3c(=O)c2C1	16	5
COc1cccc(NS(=O)(=O)c2ccc3[nH]cc(C(=O)NC4CCCCC4C)c(=O)c3c2)c1 (stereo unspecified)	20	1
Clc1nc(NCCN2CCOCC2)nc(Nc2ccc(I)cc2)n1	4	-1
Cc1cc(C)nc(Nc2nc(CC(=O)NCc3ccccn3)cs2)n1	13	-4
CCC(=O)Nc1ccc(C2(C(=O)NC(C)CC)CCCCC2)cc1 (stereo unspecified)	-8	-2
Cc1ccccc1CC(=O)N1CCCN(c2cc(-c3ccccc3)[nH]n2)CC1	61*	-8
CC(C)C(=O)Oc1ccc(C=Cc2ccccn2)cc1	-10	-13

Bioassay records deposited in PubChem BioAssay by University of Kansas High Throughput Screening Laboratory.
